# Inconclusive results are not listed. Where a call stands in place of a potency, no number is given. A number with no mark means an inactive call. The source made the active and inactive calls. Calls follow the shape of the dose curve; as a rule, active = well fitted cell-killing curve with a large enough effect in the repeat runs; inconclusive = weak or mixed curves, or effect the other way; inactive = no such curve, though single readings can be large or run the other way.
# Experiment: qHTS assay to identify small molecule agonists of the RXR signaling pathway - cell viability counter screen (AID 1159529); also: nearly all actives have a fitted effect of over 50% in size
# Conditions: RXR-alpha-bla HEK293T viability, CellTiter-Glo, 16 h; series mostly up to 76.8 µM
# Source text: National Center for Advancing Translational Sciences [NCATS]
# NIH Chemical Genomics Center [NCGC]
# U.S. Environmental Protection Agency [EPA]
# National Institutes of Environmental Health Sciences [NIEHS]
# National Toxicology Program [NTP]
# U.S. Food and Drug Administration [FDA]
# The Retinoid X receptor (RXR), a nuclear hormone receptor expressed in liver, spleen, placenta, epidermis, central nervous system. These receptors are able to form homo and heterodimers with other nuclear receptors and due to this heterodimerizing ability, RXR functions as master regulators producing diverse physiological effects. Three subtypes of RXR exist; alpha, beta and gamma. Retinoid X receptor alpha (RXR-alpha) has potential roles in metabolic signaling pathways, skin alopecia, dermal cysts, cardiac development, insulin sensitization etc. Therefore screening environmental chemicals on RXR-alpha signaling can be used for the studies focused on such therapeutic applications. For quantification of RXR-alpha ligands signaling, GeneBLAzer RXR alpha-UAS-bla HEK 293T (Life Technologies, Carlsbad, CA) cells containing a beta-lactamase reporter-gene under control of Retinoid X receptor-alpha response element were used to screen Tox21 10K library. The cytotoxicity of the Tox21 compound library against the RXR-alpha HEK 293T cell line was tested in parallel by measuring cell viability using CellTiter-Glo assay (Promega Corporation, Madison, WI) in the same wells.
# Tox21 Assay Protocol Summary:
# RXR-alpha HEK 293T cells were dispensed at 2,000 cells/6 uL of assay medium containing 2% charcoal-stripped FBS using a Multidrop Combi (ThermoFisher Scientific, Waltham, MA) dispenser. The assay was performed in black wall/clear-bottom 1536-well plates (Greiner Bio-One North America Inc. Monroe, NC). Tetraoctyl ammonium bromide was used as a positive control in the cytotoxicity screen. After the assay plates were incubated at 37 C and 5% CO2 for 5 hr, 23 nL of compounds dissolved in DMSO, positive control or DMSO only were transferred to the assay plate by a Pintool station (Kalypsys, San Diego, CA). The assay plates were incubated at 37 C and 5% CO2 for 16 hr. One uL of LiveBLAzer B/G FRET substrate (Life Technologies) was added using a Flying Reagent Dispenser (FRD) (Aurora Discovery, San Diego, CA) and the plates were incubated at room temperature for 2 hr. Fluorescence intensity (405 nm excitation, 460/530 nm emission) was measured using an Envision plate reader (PerkinElmer, Shelton, CT). For cytotoxicity, 4 uL/well of CellTiter-Glo reagent was added into the assay plates using an FRD. After 30 min incubation at room temperature, the luminescence intensity was measured using a ViewLux plate reader (PerkinElmer).
# Potency is read from the fitted curve at half-maximal effect.
Structure (SMILES),Potency,"activity change, negative = cytotoxicity"
CC(C)(C)c1cccc(O)c1,inactive,–
OCCN(CCO)CCN(CCO)CCO,inactive,–
CCc1nnc(NS(=O)(=O)c2ccc(N)cc2)s1,inactive,–
O=C(O)c1ccccc1Nc1cc(Cl)ccc1C(=O)O,–,-23.8% [at 15.8 µM]
CCCCC(=O)O[C@]1(C(=O)CO)[C@H](C)C[C@H]2[C@@H]3CCC4=CC(=O)C=C[C@]4(C)[C@@]3(F)[C@@H](O)C[C@@]21C,inactive,–
CC(C)=CCCC(C)CCOC=O (stereo not given),inactive,–
Cc1c(-c2ccccc2)oc2c(C(=O)OCCN3CCCCC3)cccc2c1=O,inactive,–
CCCS(=O)c1ccc2nc(NC(=O)OC)[nH]c2c1 (stereo not given),inactive,–
CCCCCOc1ccc(C2SC(=O)NC2=O)cc1OCC (stereo not given),inactive,–
CC(=O)OC(C)OC(C)=O,inactive,–
NC(=O)NS(=O)(=O)c1ccc(Cl)cc1,inactive,–
CN(CC1(C)CCCO1)S(=O)(=O)c1ccc(Cl)c(S(N)(=O)=O)c1 (stereo not given),inactive,–
CCN(CC)CCNC(=O)COc1ccc(Cl)cc1,inactive,–
COC(=O)/C=C(/C)N,inactive,–
NCCC(O)(P(=O)(O)O)P(=O)(O)O,inactive,–
CCOc1ccc2nc(N)sc2c1,inactive,–
CCCCC1CCC(=O)O1 (stereo not given),inactive,–
O=C(CCCl)NCc1ccccc1,inactive,–
CCC(=O)Nc1ccc(O)cc1,inactive,–
OCc1c2ccccc2cc2ccccc12,inactive,–

Structure (SMILES),Potency,"activity change, negative = cytotoxicity"
C=O,inactive,–
CCCCC(CC)COC(=O)COc1cc(Cl)c(Cl)cc1Cl (stereo not given),inactive,–
CCCCN1C[C@H](O)[C@@H](O)[C@H](O)[C@H]1CO,inactive,–
NS(=O)(=O)c1cc(-c2nn[nH]n2)c(NCc2cccs2)cc1Cl,inactive,–
CN(C)CC[C@@H](c1ccc(Cl)cc1)c1ccccn1,inactive,–
NC/C=C/C(=O)O,inactive,–
FC(F)(F)C(F)(F)C(F)(F)C(F)(F)C(F)(F)C(F)(F)C(F)(F)C(F)(F)Br,inactive,–
COc1nc(C)nc(NC(=O)NS(=O)(=O)c2ccccc2OCCCl)n1,inactive,–
Cc1ccccc1C(=O)Nc1ccc(C(=O)N2CCCC(O)c3cc(Cl)ccc32)c(C)c1 (stereo not given),inactive,–
CC(C)(C)c1ccc(OC(=O)c2ccccc2O)cc1,49 µM (active),–
CCCCCCn1c(=O)c2c(ncn2C)n(C)c1=O,inactive,–
CC(C)S,inactive,–
C=CC(C)(O)CC/C=C(\C)CCC=C(C)C (stereo not given),inactive,–
CCNCCO,inactive,–
CC1(C)C(=O)N(Cl)C(=O)N1Br,inactive,–
Cc1cc(S(=O)(=O)O)c(N)cc1Cl,inactive,–
C=C(C)C(=O)OCCOP(=O)(O)O,inactive,–
O=c1[nH]cnc2c1ncn2[C@@H]1O[C@H](CO)[C@@H](O)[C@H]1O,inactive,–
OC[C@H]1O[C@@H](O[C@H]2[C@H](O)[C@@H](O)[C@H](O)O[C@@H]2CO)[C@H](O)[C@@H](O)[C@H]1O,inactive,–
FC(F)(F)c1ccccc1,inactive,–

# Source: PubChem BioAssay (Tox21)
